# Reference: publication PMC7862700, “An all-to-all approach to the identification of sequence-specific readers for epigenetic DNA modifications on cytosine”
# Assays:
# Assay in all cases: DAPPL (digital affinity profiling via proximity ligation, sequencing); 10 mM Tris-HCl pH 7.5, 50 mM NaCl, 1 mM DTT, 4% glycerol, room temperature, 30 min; GST-TFs on glutathione beads, 16-mer random dsDNA library, 0.1% formaldehyde crosslink after washing; high values mean tight binding
# FLI1 = molecular target: T1, FLI1 (Homo sapiens, UniProt Q01543 1-452); conditions: protein: recombinant; tags: N-terminal GST; dsDNA, one strand shown
# T1 sequence: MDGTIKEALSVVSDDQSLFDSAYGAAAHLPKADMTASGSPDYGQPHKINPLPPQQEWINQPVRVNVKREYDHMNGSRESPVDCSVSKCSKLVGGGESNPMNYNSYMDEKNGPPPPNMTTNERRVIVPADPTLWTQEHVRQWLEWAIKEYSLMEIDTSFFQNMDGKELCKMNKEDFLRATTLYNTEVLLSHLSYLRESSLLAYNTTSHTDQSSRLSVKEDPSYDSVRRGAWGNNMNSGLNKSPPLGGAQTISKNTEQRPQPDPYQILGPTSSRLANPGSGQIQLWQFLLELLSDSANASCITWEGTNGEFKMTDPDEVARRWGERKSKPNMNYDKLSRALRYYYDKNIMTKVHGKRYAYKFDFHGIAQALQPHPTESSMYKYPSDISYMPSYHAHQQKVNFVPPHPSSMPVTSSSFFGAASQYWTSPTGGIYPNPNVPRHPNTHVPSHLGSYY
# Summary of the method: (§1)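 A tag-only sample was pooled with DNA-barcoded human transcription factors that had been expressed in yeast as GST fusions and captured on glutathione beads. The pools were incubated for 30 min at room temperature with 200 nmole of a random double-stranded 16-mer DNA library in Tris/NaCl/DTT/glycerol buffer, then washed, crosslinked with 0.1% formaldehyde, proximity-ligated (BsaI/T4 ligase, 1 h, 37 °C), PCR-amplified and sequenced on an Illumina NextSeq500. Binding signal is each hexamer's read frequency for a factor divided by its frequency for the tag-only sample.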
# ELK1 = molecular target: T2, ELK1 (Homo sapiens, UniProt P19419 1-428); conditions: protein: recombinant; tags: N-terminal GST; dsDNA, one strand shown
# T2 sequence: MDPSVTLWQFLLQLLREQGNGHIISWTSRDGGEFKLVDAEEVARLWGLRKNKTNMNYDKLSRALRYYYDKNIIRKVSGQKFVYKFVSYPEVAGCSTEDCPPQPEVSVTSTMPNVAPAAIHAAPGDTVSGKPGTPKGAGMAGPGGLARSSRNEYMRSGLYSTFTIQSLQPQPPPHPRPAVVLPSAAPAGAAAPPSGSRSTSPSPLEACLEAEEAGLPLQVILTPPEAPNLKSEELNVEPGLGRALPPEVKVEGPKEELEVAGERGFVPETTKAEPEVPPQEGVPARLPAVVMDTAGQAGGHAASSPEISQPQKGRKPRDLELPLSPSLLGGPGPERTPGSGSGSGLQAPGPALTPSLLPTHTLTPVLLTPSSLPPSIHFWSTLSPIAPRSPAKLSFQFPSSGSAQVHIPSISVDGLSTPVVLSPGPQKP
# Summary of the method: as §1
# GABPA = molecular target: T3, GABPA (Homo sapiens, UniProt Q06546 1-454); conditions: protein: recombinant; tags: N-terminal GST; dsDNA, one strand shown
# T3 sequence: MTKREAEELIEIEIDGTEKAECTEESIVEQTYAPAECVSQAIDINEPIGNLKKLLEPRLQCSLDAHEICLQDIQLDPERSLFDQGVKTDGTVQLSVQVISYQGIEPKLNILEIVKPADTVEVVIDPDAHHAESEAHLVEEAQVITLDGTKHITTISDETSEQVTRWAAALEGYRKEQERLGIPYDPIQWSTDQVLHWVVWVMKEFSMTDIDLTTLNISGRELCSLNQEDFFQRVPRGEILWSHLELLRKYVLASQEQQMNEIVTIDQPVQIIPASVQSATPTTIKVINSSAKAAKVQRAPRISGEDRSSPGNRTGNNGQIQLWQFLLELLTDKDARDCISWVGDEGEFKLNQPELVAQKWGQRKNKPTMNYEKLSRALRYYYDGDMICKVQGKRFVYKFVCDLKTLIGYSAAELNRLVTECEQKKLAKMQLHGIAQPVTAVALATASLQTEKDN
# Summary of the method: as §1
# ERG = molecular target: T4, ERG (Homo sapiens, UniProt P11308 1-479); conditions: protein: recombinant; tags: N-terminal GST; dsDNA, one strand shown
# T4 sequence: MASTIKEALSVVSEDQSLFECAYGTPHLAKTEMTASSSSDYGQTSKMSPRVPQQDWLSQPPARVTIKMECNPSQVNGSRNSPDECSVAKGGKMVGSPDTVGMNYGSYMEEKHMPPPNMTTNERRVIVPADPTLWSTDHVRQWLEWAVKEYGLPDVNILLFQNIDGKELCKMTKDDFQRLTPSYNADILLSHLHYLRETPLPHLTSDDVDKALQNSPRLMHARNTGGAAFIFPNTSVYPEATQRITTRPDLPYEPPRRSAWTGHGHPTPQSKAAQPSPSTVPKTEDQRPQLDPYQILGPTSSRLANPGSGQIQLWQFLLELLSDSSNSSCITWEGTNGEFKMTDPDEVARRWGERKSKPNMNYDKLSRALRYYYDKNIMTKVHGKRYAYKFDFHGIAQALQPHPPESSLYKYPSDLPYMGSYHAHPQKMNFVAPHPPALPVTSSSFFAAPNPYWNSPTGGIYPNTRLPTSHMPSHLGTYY
# Summary of the method: as §1
# ELF1 = ELF1 (Homo sapiens, UniProt P32519 1-619); conditions: protein: recombinant; tags: N-terminal GST; dsDNA, one strand shown
# Chain of ELF1 (P32519 whole entry): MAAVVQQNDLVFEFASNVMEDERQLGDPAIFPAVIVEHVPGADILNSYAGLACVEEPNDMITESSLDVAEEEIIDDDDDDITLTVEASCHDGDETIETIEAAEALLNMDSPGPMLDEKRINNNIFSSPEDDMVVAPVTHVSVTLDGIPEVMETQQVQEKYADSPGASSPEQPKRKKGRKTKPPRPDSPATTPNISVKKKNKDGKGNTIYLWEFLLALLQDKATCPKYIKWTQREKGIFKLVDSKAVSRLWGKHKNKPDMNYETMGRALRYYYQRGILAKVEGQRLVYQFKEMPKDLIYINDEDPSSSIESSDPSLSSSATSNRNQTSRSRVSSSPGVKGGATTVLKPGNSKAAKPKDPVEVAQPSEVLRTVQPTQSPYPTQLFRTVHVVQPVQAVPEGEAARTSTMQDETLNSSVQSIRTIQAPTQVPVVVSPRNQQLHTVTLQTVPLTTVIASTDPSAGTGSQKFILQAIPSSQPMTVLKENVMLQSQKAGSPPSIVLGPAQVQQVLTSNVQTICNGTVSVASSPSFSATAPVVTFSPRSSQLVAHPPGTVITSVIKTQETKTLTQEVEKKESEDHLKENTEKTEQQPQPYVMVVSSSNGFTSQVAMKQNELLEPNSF
# Summary of the method: as §1
# EHF = molecular target: T5, EHF (Homo sapiens, UniProt Q9NZC4 1-300); conditions: protein: recombinant; tags: N-terminal GST; dsDNA, one strand shown
# T5 sequence: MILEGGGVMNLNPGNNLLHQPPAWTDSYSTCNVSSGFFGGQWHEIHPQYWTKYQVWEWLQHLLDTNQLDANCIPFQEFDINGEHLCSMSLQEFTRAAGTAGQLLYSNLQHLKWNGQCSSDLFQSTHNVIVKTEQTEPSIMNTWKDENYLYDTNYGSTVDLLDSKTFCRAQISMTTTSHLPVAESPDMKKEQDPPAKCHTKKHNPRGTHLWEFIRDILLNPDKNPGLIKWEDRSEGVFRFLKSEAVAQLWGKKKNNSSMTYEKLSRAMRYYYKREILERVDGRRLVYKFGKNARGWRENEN
# Summary of the method: as §1
# SPI1 = SPI1 (Homo sapiens, UniProt P17947 1-270); conditions: protein: recombinant; tags: N-terminal GST; dsDNA, one strand shown
# Summary of the method: as §1
# SPIB = SPIB (Homo sapiens, UniProt Q01892 1-262); conditions: protein: recombinant; tags: N-terminal GST; dsDNA, one strand shown
# Chain of SPIB (Q01892 whole entry): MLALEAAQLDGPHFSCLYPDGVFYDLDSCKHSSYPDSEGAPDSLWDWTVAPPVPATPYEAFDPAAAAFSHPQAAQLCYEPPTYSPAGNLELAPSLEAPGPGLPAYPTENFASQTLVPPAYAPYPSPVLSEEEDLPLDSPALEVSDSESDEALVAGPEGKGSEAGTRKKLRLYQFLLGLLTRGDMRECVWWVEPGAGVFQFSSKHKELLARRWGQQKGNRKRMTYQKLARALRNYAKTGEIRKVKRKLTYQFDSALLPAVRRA
# Summary of the method: as §1
# ELK3 = molecular target: T6, ELK3 (Homo sapiens, UniProt P41970 1-407); conditions: protein: recombinant; tags: N-terminal GST; dsDNA, one strand shown
# T6 sequence: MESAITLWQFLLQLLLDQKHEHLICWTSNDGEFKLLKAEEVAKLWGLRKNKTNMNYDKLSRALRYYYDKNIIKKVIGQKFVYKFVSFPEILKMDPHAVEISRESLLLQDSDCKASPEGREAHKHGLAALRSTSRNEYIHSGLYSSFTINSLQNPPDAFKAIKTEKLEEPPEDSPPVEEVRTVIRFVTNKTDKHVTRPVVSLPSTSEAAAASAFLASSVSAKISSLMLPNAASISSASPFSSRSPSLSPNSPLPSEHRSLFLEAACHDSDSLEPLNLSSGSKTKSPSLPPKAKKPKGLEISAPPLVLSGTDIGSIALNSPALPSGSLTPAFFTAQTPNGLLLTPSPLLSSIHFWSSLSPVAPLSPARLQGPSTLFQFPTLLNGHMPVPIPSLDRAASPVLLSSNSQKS
# Summary of the method: as §1
# FEV = molecular target: T7, FEV (Homo sapiens, UniProt Q99581 1-238); conditions: protein: recombinant; tags: N-terminal GST; dsDNA, one strand shown
# T7 sequence: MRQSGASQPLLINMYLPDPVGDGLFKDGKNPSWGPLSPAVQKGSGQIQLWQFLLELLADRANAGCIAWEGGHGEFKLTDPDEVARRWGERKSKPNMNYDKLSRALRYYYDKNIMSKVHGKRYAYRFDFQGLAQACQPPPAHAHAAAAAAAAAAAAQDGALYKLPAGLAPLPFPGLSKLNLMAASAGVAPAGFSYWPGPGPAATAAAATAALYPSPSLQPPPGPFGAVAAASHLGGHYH
# Summary of the method: as §1
# ETV5 = ETV5 (Homo sapiens, UniProt P41161 1-510); conditions: protein: recombinant; tags: N-terminal GST; dsDNA, one strand shown
# Chain of ETV5 (P41161 whole entry): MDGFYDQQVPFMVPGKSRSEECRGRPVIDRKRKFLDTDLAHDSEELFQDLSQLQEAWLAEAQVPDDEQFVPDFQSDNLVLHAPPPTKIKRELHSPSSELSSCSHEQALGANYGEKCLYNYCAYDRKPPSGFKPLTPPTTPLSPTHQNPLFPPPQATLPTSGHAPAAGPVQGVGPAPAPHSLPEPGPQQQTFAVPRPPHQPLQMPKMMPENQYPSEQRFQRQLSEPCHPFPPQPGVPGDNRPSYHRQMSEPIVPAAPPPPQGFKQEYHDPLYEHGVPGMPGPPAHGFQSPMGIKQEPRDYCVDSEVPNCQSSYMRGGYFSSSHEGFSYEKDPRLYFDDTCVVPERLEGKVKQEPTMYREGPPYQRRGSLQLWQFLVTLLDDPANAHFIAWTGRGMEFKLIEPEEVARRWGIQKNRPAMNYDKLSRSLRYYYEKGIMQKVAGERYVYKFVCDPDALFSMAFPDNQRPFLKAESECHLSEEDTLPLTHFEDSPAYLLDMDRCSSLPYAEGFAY
# Summary of the method: as §1
# HSF1 = HSF1 (Homo sapiens, UniProt Q00613 1-529); conditions: protein: recombinant; tags: N-terminal GST; chain copies: 3; dsDNA, one strand shown
# Chain of HSF1 (Q00613 whole entry): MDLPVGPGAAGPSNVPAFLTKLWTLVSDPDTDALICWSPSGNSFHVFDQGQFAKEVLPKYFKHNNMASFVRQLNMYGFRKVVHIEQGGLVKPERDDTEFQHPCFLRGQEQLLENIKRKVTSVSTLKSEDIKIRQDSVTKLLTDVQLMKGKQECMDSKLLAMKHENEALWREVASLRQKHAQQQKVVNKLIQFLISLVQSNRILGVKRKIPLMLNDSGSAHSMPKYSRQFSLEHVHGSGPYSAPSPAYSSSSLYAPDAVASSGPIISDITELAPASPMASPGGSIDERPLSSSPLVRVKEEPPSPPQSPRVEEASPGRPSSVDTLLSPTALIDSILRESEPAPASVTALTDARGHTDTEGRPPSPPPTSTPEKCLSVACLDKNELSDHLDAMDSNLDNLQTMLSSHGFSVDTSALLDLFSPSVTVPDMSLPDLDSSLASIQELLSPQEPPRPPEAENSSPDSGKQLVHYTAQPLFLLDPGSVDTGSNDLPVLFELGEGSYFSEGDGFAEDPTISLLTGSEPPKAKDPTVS
# Summary of the method: as §1
# SPIC = molecular target: T8, SPIC (Homo sapiens, UniProt Q8N5J4 1-248); conditions: protein: recombinant; tags: N-terminal GST; dsDNA, one strand shown
# T8 sequence: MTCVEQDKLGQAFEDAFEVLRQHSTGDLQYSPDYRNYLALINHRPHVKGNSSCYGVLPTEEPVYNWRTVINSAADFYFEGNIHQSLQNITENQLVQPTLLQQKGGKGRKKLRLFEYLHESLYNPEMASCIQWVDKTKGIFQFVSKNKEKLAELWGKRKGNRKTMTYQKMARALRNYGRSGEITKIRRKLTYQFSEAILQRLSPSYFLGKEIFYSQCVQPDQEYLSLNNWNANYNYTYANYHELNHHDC
# Summary of the method: as §1
# ELF4 = ELF4 (Homo sapiens, UniProt Q99607 1-663); conditions: protein: recombinant; tags: N-terminal GST; dsDNA, one strand shown
# Chain of ELF4 (Q99607 whole entry): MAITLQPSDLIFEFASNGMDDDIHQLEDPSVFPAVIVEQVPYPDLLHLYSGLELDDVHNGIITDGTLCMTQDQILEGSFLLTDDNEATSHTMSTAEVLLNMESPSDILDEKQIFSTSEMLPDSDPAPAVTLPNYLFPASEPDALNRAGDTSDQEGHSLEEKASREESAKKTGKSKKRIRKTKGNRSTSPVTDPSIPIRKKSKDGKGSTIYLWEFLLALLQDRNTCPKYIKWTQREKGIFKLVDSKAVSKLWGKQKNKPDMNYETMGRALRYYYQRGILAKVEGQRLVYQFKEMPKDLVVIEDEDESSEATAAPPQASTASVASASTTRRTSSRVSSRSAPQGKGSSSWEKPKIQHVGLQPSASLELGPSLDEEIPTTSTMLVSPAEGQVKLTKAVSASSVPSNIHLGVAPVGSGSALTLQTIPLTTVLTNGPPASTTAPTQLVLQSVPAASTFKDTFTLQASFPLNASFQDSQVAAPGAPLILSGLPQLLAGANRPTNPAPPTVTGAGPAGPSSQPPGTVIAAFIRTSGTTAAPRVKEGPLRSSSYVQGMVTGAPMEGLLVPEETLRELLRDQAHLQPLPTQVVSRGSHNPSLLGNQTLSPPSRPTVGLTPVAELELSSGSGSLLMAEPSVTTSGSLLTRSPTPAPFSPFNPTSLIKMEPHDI
# Summary of the method: as §1
# ELK4 = molecular target: T9, ELK4 (Homo sapiens, UniProt P28324-2 1-405); conditions: protein: recombinant; tags: N-terminal GST; dsDNA, one strand shown
# T9 sequence: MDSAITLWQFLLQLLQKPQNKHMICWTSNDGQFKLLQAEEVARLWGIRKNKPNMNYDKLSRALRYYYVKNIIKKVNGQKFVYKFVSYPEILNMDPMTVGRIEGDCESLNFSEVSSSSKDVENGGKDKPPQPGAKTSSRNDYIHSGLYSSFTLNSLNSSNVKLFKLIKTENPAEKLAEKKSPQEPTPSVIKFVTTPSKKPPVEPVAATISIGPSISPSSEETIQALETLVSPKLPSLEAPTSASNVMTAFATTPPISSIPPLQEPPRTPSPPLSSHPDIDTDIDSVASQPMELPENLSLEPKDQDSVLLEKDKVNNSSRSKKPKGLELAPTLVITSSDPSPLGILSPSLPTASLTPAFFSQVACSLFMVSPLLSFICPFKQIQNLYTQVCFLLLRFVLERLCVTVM
# Summary of the method: as §1
# ETV2 = molecular target: T10, ETV2 (Homo sapiens, UniProt O00321 1-342); conditions: protein: recombinant; tags: N-terminal GST; dsDNA, one strand shown
# T10 sequence: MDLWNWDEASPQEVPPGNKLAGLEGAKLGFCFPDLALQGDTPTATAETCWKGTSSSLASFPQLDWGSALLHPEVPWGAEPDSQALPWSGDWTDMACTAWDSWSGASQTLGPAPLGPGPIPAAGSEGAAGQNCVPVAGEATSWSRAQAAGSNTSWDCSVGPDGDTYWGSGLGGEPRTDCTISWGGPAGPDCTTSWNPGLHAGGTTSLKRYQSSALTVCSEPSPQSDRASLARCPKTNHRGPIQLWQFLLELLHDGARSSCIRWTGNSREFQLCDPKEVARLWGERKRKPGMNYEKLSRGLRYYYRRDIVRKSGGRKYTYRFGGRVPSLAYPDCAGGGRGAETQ
# Summary of the method: as §1
# ELF3 = molecular target: T11, ELF3 (Homo sapiens, UniProt P78545 1-371); conditions: protein: recombinant; tags: N-terminal GST; dsDNA, one strand shown
# T11 sequence: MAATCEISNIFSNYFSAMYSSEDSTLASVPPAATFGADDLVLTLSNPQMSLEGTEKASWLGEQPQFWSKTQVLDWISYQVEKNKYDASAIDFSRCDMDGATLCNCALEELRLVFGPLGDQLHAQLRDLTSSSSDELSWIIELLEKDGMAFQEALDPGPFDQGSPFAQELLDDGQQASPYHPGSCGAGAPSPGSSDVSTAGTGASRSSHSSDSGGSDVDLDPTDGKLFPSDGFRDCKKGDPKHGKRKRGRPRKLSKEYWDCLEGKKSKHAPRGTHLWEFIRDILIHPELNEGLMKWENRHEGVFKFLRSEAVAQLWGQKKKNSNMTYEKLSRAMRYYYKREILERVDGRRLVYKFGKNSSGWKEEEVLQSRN
# Summary of the method: as §1
# CRX = CRX (Homo sapiens, UniProt O43186 1-299); conditions: protein: recombinant; tags: N-terminal GST; dsDNA, one strand shown
# Chain of CRX (O43186 whole entry): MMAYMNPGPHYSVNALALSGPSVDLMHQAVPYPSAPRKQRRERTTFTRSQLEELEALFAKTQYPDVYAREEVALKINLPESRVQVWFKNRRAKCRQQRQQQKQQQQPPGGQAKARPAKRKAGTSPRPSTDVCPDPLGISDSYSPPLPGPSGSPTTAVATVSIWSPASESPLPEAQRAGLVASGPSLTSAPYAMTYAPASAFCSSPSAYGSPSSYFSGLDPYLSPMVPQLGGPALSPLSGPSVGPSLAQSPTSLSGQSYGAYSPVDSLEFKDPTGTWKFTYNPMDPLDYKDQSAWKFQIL
# Summary of the method: as §1
# ETV1 = ETV1 (Homo sapiens, UniProt P50549 1-477); conditions: protein: recombinant; tags: N-terminal GST; dsDNA, one strand shown
# Chain of ETV1 (P50549 whole entry): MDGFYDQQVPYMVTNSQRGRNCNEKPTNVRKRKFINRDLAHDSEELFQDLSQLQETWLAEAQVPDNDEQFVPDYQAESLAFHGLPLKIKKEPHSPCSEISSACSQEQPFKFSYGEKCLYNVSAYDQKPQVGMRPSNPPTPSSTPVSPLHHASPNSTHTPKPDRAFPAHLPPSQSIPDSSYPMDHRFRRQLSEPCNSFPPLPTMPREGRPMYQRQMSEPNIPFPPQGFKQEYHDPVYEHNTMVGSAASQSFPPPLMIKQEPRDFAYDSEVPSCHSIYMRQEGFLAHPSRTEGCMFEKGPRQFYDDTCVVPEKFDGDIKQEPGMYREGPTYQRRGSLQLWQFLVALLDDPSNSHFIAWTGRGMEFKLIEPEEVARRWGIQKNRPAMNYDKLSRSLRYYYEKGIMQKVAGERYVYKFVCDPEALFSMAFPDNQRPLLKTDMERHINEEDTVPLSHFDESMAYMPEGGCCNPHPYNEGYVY
# Summary of the method: as §1
sequence,measurement,setting,value
TTTGGG,binding signal,FLI1,"1.27 fold enrichment (6-mer frequency, TF over GST control)"
same,binding signal,ELK1,"1.34 fold enrichment (6-mer frequency, TF over GST control)"
same,binding signal,GABPA,"1.37 fold enrichment (6-mer frequency, TF over GST control)"
same,binding signal,ERG,"1.25 fold enrichment (6-mer frequency, TF over GST control)"
same,binding signal,ELF1,"1.25 fold enrichment (6-mer frequency, TF over GST control)"
same,binding signal,EHF,"1.28 fold enrichment (6-mer frequency, TF over GST control)"
same,binding signal,SPI1,"1.4 fold enrichment (6-mer frequency, TF over GST control)"
same,binding signal,SPIB,"1.18 fold enrichment (6-mer frequency, TF over GST control)"
same,binding signal,ELK3,"1.29 fold enrichment (6-mer frequency, TF over GST control)"
same,binding signal,FEV,"1.31 fold enrichment (6-mer frequency, TF over GST control)"
same,binding signal,ETV5,"1.39 fold enrichment (6-mer frequency, TF over GST control)"
same,binding signal,HSF1,"1.36 fold enrichment (6-mer frequency, TF over GST control)"
same,binding signal,SPIC,"1.16 fold enrichment (6-mer frequency, TF over GST control)"
same,binding signal,ELF4,"1.41 fold enrichment (6-mer frequency, TF over GST control)"
same,binding signal,ELK4,"1.41 fold enrichment (6-mer frequency, TF over GST control)"
same,binding signal,ETV2,"1.42 fold enrichment (6-mer frequency, TF over GST control)"
same,binding signal,ELF3,"1.7 fold enrichment (6-mer frequency, TF over GST control)"
same,binding signal,CRX,"1.57 fold enrichment (6-mer frequency, TF over GST control)"
same,binding signal,ETV1,"1.43 fold enrichment (6-mer frequency, TF over GST control)"
